{"source": "PubChem BioAssay (EPA / NIEHS)", "key": {"[1]": {"target": "Nuclear respiratory factor 1 (Homo sapiens) (UniProt Q16656)", "sequence (Q16656 whole entry, looked up)": "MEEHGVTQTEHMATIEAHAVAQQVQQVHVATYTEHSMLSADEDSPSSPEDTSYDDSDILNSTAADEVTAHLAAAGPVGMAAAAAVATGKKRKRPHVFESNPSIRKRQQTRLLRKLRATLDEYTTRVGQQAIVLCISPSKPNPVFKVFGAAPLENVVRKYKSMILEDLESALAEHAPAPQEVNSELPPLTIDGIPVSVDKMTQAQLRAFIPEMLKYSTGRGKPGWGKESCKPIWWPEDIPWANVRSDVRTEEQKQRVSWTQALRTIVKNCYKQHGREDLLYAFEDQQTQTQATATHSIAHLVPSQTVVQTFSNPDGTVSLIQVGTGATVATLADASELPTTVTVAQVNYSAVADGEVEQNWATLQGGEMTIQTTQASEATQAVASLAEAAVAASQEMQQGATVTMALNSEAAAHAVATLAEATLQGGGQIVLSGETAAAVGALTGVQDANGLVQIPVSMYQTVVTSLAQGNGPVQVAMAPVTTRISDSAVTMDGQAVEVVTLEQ", "assay": "ATG_NRF1_CIS: Attagene CIS-FACTORIAL HepG2 Assay for human Nuclear Respiratory Factor 1 (NRF1) Orphan Gene (AID 2282987)", "conditions": "HepG2 NRF1 cis-element reporter, Attagene multiplex; actives raise or lower the signal", "how_it_was_run": "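Endogenous NRF1-driven reporter transcription in transfected HepG2 cells after 24 h treatment. Readout: RT-PCR products, 6-FAM labelled and resolved by capillary electrophoresis; changes fitted both directions relative to DMSO.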"}, "[2]": {"assay": "ATG_NFI_CIS: Attagene CIS-FACTORIAL HepG2 Assay for human Nuclear Factor I (NFI) (AID 2282989)", "conditions": "HepG2 cis-regulatory reporter, NFI response element transcription; actives raise or lower the signal", "how_it_was_run": "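Transient MRTU transfection of HepG2 → 24 h chemical dosing → total RNA, oligo(dT) RT → PCR, 6-FAM primer extension, HpaI cut → capillary electrophoresis. Endpoint fitted bidirectionally relative to DMSO.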"}, "[3]": {"target": "Myc proto-oncogene protein (Homo sapiens) (UniProt P01106)", "sequence (P01106 whole entry, looked up)": "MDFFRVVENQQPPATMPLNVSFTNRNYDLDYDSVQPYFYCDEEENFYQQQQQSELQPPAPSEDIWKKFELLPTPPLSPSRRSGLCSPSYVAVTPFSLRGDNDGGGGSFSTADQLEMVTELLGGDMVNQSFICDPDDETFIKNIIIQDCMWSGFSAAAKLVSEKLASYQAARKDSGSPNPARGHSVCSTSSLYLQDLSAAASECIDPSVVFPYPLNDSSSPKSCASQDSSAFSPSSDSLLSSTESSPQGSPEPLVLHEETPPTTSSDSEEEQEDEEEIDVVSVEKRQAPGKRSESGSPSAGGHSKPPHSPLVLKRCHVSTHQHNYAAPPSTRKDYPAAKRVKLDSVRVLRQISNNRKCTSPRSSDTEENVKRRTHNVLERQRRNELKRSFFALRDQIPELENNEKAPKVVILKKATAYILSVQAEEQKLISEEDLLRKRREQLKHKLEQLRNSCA", "assay": "ATG_Myc_CIS: Attagene CIS-FACTORIAL HepG2 Assay for human Myelocytomatosis (Myc) Proto-Oncogene Transcription Factor (AID 2282990)", "conditions": "HepG2, Attagene cis-reporter transcription factor activity; actives raise or lower the signal", "how_it_was_run": "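Multiplexed cis-reporter transcription in HepG2 cells after 24 h chemical treatment. Reporter mRNA measured by RT-PCR and capillary electrophoresis fluorescence; activity fitted bidirectionally against DMSO control.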"}, "[4]": {"assay": "ATG_NF_kB_CIS: Attagene CIS-FACTORIAL HepG2 Assay for human Nuclear Factor Kappa B (NF-kB) (AID 2282991)", "conditions": "HepG2 Attagene cis-factorial NF-kB reporter mRNA; actives raise or lower the signal", "how_it_was_run": "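Readout is reporter transcript level, gain or loss versus DMSO, measured 24 h post-dose via RT-PCR, fluorescent labelling and capillary electrophoresis. Human HepG2 liver cells carried transiently transfected CIS reporter constructs reflecting endogenous factors.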"}, "[5]": {"assay": "ATG_NRF2_ARE_CIS: Attagene CIS-FACTORIAL HepG2 Assay for human Nuclear Factor Erythroid 2 Related Factor 2 (NFR2) response to Antioxidant Response Elements (ARE) (AID 2282992)", "conditions": "HepG2 Attagene ARE/NRF2 reporter, transcription factor activity; actives raise or lower the signal", "how_it_was_run": "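Cis-factorial assay: transfected HepG2 reporter library, 24 h dosing, mRNA readout via RT-PCR/CE; DMSO-referenced bidirectional analysis.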"}, "[6]": {"assay": "ATG_Oct_MLP_CIS: Attagene CIS-FACTORIAL HepG2 Assay for human Octamer-Binding Transcription Factor (Oct) (AID 2282993)", "conditions": "HepG2 Attagene cis-factorial Oct reporter, mRNA; actives raise or lower the signal", "how_it_was_run": "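Transient MRTU transfection of HepG2 → 24 h compound treatment → RNA isolation, reverse transcription, PCR → 6-FAM primer extension, HpaI digest → capillary electrophoresis. Activity fitted both directions against DMSO.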"}, "[7]": {"target": "human Peroxisome Proliferator-activated Receptor alpha (PPARa), PPARA (gene 5465) (UniProt Q07869)", "sequence (Q07869 whole entry, looked up)": "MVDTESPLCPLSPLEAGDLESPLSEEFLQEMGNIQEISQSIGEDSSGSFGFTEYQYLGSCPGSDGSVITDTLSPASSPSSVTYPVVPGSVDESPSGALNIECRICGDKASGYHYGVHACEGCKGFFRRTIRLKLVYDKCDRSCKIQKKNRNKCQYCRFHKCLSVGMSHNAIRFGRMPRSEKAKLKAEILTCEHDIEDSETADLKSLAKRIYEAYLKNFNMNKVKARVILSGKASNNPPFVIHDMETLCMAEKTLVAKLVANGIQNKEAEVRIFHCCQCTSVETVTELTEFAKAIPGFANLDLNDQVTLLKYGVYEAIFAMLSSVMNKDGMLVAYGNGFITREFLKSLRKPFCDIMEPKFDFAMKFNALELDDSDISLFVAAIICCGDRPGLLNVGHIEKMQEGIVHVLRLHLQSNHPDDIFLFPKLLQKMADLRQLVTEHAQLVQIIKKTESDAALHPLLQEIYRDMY", "assay": "ATG_PPARa_TRANS: Attagene TRANS-FACTORIAL HepG2 Assay for human Peroxisome Proliferator-activated Receptor alpha (PPARa) (AID 2283001; active = hit-call score of the fitted dose curve at least 0.9, where 1 is the maximum)", "how_it_was_run": "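Gain-of-signal endpoint: reporter mRNA induction relative to DMSO, detected by fluorescent RT-PCR and capillary electrophoresis. HepG2 cells transiently carried GAL4-UAS-driven reporter units plus NR-Gal4 fusion; exposure lasted 24 h.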"}, "[8]": {"target": "Peroxisome proliferator-activated receptor gamma (Homo sapiens) (UniProt P37231)", "sequence (P37231 whole entry, looked up, the tested form may be a part)": "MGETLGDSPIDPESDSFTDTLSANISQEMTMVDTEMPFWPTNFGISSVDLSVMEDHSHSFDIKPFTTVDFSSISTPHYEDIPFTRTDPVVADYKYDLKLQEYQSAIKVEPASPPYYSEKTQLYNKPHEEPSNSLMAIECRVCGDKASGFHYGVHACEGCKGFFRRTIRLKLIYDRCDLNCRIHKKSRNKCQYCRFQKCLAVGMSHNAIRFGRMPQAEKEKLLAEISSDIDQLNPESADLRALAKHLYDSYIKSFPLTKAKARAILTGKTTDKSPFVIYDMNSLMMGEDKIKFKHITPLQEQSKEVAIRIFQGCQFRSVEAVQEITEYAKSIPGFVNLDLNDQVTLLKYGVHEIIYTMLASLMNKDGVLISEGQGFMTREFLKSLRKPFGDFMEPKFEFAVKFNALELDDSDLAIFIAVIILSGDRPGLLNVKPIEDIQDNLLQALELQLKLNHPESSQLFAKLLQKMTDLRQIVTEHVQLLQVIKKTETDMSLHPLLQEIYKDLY", "assay": "ATG_PPARg_TRANS: Attagene TRANS-FACTORIAL HepG2 Assay for human Peroxisome Proliferator-activated Receptor-gamma (PPARg) (AID 2283007; active = hit-call score of the fitted dose curve at least 0.9, where 1 is the maximum)", "how_it_was_run": "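After 24 h of chemical exposure, transfected HepG2 cells carrying PPARγ-Gal4 chimera reporter constructs are lysed for RNA. Reporter transcripts are measured by RT-PCR and capillary electrophoresis with fluorescent labelling, and gain of signal is fitted versus DMSO.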"}, "[9]": {"target": "Nuclear receptor subfamily 1 group I member 2 (Homo sapiens) (UniProt O75469)", "sequence (O75469 whole entry, looked up, the tested form may be a part)": "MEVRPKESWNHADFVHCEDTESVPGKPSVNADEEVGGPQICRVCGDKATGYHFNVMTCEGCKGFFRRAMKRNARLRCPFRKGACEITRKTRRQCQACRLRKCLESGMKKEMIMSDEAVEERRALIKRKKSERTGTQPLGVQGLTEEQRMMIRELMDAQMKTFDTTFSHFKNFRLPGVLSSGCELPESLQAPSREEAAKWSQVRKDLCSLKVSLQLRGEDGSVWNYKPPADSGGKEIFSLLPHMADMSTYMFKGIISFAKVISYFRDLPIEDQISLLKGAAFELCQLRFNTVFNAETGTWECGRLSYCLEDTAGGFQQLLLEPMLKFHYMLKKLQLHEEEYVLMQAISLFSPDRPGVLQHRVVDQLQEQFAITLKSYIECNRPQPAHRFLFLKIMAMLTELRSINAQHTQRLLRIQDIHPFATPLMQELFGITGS", "assay": "ATG_PXR_TRANS: Attagene TRANS-FACTORIAL HepG2 Assay for human Pregnane X Receptor (PXR) (AID 2283008; active = hit-call score of the fitted dose curve at least 0.9, where 1 is the maximum)", "how_it_was_run": "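Fluorescence intensity of FAM-labelled, HpaI-digested reporter amplicons, separated by capillary electrophoresis, quantifies induction. HepG2 cells with PXR-Gal4 trans-reporter system were exposed 24 h; DMSO defines baseline.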"}, "[10]": {"target": "Cellular tumor antigen p53 (Homo sapiens) (UniProt P04637)", "sequence (P04637 whole entry, looked up)": "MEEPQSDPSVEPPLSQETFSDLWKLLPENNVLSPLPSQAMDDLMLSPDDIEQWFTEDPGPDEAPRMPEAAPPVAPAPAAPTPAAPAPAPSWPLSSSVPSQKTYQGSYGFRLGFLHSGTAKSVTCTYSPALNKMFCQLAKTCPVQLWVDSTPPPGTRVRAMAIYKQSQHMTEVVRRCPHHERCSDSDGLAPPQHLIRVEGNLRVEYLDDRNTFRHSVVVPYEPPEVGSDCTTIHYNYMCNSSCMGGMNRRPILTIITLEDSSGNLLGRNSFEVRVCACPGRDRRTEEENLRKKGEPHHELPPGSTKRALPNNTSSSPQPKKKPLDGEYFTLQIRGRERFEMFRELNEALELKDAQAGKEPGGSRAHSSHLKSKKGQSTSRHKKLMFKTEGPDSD", "assay": "ATG_p53_CIS: Attagene CIS-FACTORIAL HepG2 Assay for human p53 Transcription Factor (AID 2282994)", "conditions": "HepG2 p53 cis-element reporter, Attagene mRNA; actives raise or lower the signal", "how_it_was_run": "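Using HepG2 hepatoma cells carrying cis-acting multiplexed reporters, mRNA induction is detected after a 24 h exposure. Gain- and loss-of-signal responses are fitted relative to DMSO-treated cells.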"}, "[11]": {"target": "human Retinoic Acid Receptor beta (RARb), RARB (gene 5915) (UniProt P10826)", "sequence (P10826 whole entry, looked up, the tested form may be a part)": "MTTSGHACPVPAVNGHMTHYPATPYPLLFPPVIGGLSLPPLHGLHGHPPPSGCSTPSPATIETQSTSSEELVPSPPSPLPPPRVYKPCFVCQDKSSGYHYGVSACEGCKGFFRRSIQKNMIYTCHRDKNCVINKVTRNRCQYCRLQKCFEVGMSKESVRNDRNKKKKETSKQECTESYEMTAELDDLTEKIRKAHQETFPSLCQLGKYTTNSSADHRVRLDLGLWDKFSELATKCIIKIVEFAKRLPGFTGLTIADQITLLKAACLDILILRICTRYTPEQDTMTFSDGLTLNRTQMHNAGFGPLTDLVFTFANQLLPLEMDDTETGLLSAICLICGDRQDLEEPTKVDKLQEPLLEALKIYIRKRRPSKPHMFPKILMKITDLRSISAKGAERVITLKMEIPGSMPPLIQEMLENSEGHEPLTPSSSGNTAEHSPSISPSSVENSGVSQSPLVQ", "assay": "ATG_RARb_TRANS: Attagene TRANS-FACTORIAL HepG2 Assay for human Retinoic Acid Receptor beta (AID 2283004; active = hit-call score of the fitted dose curve at least 0.9, where 1 is the maximum)", "how_it_was_run": "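Fluorescent capillary-electrophoresis detection of GAL4-UAS reporter mRNA defines the endpoint, with induction over DMSO-treated wells scored as activity. Transiently transfected human hepatoma HepG2 cells expressing exogenous NR–Gal4 proteins are exposed to test chemicals for 24 h.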"}, "[12]": {"target": "Retinoic acid receptor alpha (Homo sapiens) (UniProt P10276)", "sequence (P10276 whole entry, looked up, the tested form may be a part)": "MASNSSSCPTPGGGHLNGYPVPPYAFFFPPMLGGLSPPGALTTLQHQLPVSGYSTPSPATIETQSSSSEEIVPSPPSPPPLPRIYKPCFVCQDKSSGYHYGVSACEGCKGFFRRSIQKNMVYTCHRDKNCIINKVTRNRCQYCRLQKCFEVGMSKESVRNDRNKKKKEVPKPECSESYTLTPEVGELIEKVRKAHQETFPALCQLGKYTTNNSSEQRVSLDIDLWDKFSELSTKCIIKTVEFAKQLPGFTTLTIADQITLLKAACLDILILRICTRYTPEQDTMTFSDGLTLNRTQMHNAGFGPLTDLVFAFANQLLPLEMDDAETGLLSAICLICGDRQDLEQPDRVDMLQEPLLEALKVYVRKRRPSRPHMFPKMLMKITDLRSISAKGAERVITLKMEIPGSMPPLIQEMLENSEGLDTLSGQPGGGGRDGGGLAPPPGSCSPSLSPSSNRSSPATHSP", "assay": "ATG_RARa_TRANS: Attagene TRANS-FACTORIAL HepG2 Assay for human Retinoic Acid Receptor alpha (RARa) (AID 2283005; active = hit-call score of the fitted dose curve at least 0.9, where 1 is the maximum)", "how_it_was_run": "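HepG2 cells transiently transfected with multiple reporter units expressing chimeric RARα-GAL4 fusion, with GAL4-UAS-driven reporters. After 24 h compound exposure, reporter mRNA induction quantified by RT-PCR and capillary electrophoresis with fluorescent labeling; gain-of-signal fitted relative to DMSO control.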"}, "[13]": {"target": "human Retinoic Acid Receptor gamma (RARg), RARG (gene 5916) (UniProt P13631)", "sequence (P13631 whole entry, looked up, the tested form may be a part)": "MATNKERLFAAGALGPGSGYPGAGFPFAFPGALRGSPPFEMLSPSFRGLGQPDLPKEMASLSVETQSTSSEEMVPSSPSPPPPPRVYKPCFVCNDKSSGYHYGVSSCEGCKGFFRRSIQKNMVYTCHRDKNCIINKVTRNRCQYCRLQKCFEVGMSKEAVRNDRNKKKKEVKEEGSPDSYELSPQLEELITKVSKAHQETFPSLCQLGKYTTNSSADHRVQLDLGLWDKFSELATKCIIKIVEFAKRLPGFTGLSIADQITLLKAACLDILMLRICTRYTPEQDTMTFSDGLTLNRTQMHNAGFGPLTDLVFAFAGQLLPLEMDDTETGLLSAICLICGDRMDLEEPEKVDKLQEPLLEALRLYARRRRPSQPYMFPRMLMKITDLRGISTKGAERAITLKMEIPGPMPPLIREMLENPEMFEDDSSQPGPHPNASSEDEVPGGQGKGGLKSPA", "assay": "ATG_RARg_TRANS: Attagene TRANS-FACTORIAL HepG2 Assay for human Retinoic Acid Receptor gamma (RARg) (AID 2283009; active = hit-call score of the fitted dose curve at least 0.9, where 1 is the maximum)", "how_it_was_run": "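HepG2 transiently transfected with GAL4-UAS reporter units and chimeric NR-Gal4 constructs; 24 h compound exposure. Reporter mRNA quantified by RT-PCR, FAM labeling, HpaI digestion and capillary electrophoresis; gain-of-signal versus DMSO.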"}, "[14]": {"target": "human Peroxisome Proliferator-activated Receptor delta (PPARd), PPARD (gene 5467) (UniProt Q03181)", "sequence (Q03181 whole entry, looked up, the tested form may be a part)": "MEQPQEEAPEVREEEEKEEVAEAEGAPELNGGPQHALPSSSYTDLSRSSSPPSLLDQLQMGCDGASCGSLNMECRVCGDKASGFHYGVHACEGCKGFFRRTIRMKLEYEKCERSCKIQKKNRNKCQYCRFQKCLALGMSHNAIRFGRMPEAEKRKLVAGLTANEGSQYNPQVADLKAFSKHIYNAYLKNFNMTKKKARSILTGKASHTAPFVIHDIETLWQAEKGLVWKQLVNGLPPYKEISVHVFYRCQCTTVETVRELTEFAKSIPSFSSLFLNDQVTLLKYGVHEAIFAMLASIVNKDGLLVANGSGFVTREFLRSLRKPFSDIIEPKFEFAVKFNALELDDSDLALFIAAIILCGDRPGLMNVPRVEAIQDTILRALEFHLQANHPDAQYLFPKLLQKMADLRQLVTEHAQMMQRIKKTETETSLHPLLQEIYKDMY", "assay": "ATG_PPARd_TRANS: Attagene TRANS-FACTORIAL HepG2 Assay for human Peroxisome Proliferator-activated Receptor delta (PPARd) (AID 2283002; active = hit-call score of the fitted dose curve at least 0.9, where 1 is the maximum)", "how_it_was_run": "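Multiplexed trans-activation format: HepG2 liver cells expressing exogenous NR-Gal4 chimeras and GAL4-UAS reporters were exposed for 24 h. Reporter mRNA was detected by RT-PCR with capillary electrophoresis fluorescence; activity fitted as gain of signal relative to DMSO.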"}}, "note": "Results filed as inconclusive are left out. Calls of active or inactive are those of the source. Rule for the calls, unless noted: active = hit-call score of the fitted dose curve at least 0.9, where 1 is the maximum; inactive = score below 0.9."}
{"compound": "CCCCCCCCCCCCCC[P+](CCCC)(CCCC)CCCC", "values": [{"measurement": "outcome", "setting": "[1]", "value": "inactive"}, {"measurement": "AC50", "setting": "[2]", "value": "1.24 µM (active)"}, {"measurement": "outcome", "setting": "[3]", "value": "inactive"}, {"measurement": "outcome", "setting": "[4]", "value": "inactive"}, {"measurement": "AC50", "setting": "[5]", "value": "0.719 µM (active)"}, {"measurement": "AC50", "setting": "[6]", "value": "0.903 µM (active)"}, {"measurement": "outcome", "setting": "[7]", "value": "inactive"}, {"measurement": "outcome", "setting": "[8]", "value": "inactive"}, {"measurement": "outcome", "setting": "[9]", "value": "inactive"}]}
{"compound": "O=c1[nH]cccc1O", "values": [{"measurement": "outcome", "setting": "[1]", "value": "inactive"}, {"measurement": "outcome", "setting": "[2]", "value": "inactive"}, {"measurement": "outcome", "setting": "[3]", "value": "inactive"}, {"measurement": "outcome", "setting": "[4]", "value": "inactive"}, {"measurement": "outcome", "setting": "[5]", "value": "inactive"}, {"measurement": "outcome", "setting": "[6]", "value": "inactive"}, {"measurement": "outcome", "setting": "[10]", "value": "inactive"}, {"measurement": "outcome", "setting": "[11]", "value": "inactive"}, {"measurement": "outcome", "setting": "[12]", "value": "inactive"}, {"measurement": "outcome", "setting": "[8]", "value": "inactive"}, {"measurement": "outcome", "setting": "[13]", "value": "inactive"}]}
{"compound": "CC(=O)CCC(C)C", "values": [{"measurement": "outcome", "setting": "[1]", "value": "inactive"}, {"measurement": "outcome", "setting": "[2]", "value": "inactive"}, {"measurement": "outcome", "setting": "[3]", "value": "inactive"}, {"measurement": "outcome", "setting": "[4]", "value": "inactive"}, {"measurement": "outcome", "setting": "[5]", "value": "inactive"}, {"measurement": "outcome", "setting": "[6]", "value": "inactive"}, {"measurement": "outcome", "setting": "[10]", "value": "inactive"}, {"measurement": "outcome", "setting": "[12]", "value": "inactive"}, {"measurement": "outcome", "setting": "[9]", "value": "inactive"}, {"measurement": "outcome", "setting": "[13]", "value": "inactive"}]}
{"compound": "Brc1ccccn1", "values": [{"measurement": "outcome", "setting": "[1]", "value": "inactive"}, {"measurement": "outcome", "setting": "[2]", "value": "inactive"}, {"measurement": "outcome", "setting": "[3]", "value": "inactive"}, {"measurement": "outcome", "setting": "[4]", "value": "inactive"}, {"measurement": "outcome", "setting": "[5]", "value": "inactive"}, {"measurement": "outcome", "setting": "[6]", "value": "inactive"}, {"measurement": "outcome", "setting": "[10]", "value": "inactive"}, {"measurement": "outcome", "setting": "[11]", "value": "inactive"}, {"measurement": "outcome", "setting": "[8]", "value": "inactive"}, {"measurement": "outcome", "setting": "[9]", "value": "inactive"}]}
{"compound": "CCc1ccc(C)nc1", "values": [{"measurement": "outcome", "setting": "[1]", "value": "inactive"}, {"measurement": "outcome", "setting": "[2]", "value": "inactive"}, {"measurement": "outcome", "setting": "[3]", "value": "inactive"}, {"measurement": "outcome", "setting": "[4]", "value": "inactive"}, {"measurement": "outcome", "setting": "[5]", "value": "inactive"}, {"measurement": "outcome", "setting": "[6]", "value": "inactive"}, {"measurement": "outcome", "setting": "[10]", "value": "inactive"}, {"measurement": "outcome", "setting": "[12]", "value": "inactive"}, {"measurement": "outcome", "setting": "[8]", "value": "inactive"}]}
{"compound": "OCCC(O)CO", "note": "(stereo not drawn)", "values": [{"measurement": "outcome", "setting": "[1]", "value": "inactive"}, {"measurement": "outcome", "setting": "[2]", "value": "inactive"}, {"measurement": "outcome", "setting": "[3]", "value": "inactive"}, {"measurement": "outcome", "setting": "[4]", "value": "inactive"}, {"measurement": "outcome", "setting": "[5]", "value": "inactive"}, {"measurement": "outcome", "setting": "[6]", "value": "inactive"}, {"measurement": "outcome", "setting": "[10]", "value": "inactive"}, {"measurement": "outcome", "setting": "[13]", "value": "inactive"}]}
{"compound": "OCC1CCCO1", "note": "(stereo not drawn)", "values": [{"measurement": "outcome", "setting": "[1]", "value": "inactive"}, {"measurement": "outcome", "setting": "[2]", "value": "inactive"}, {"measurement": "outcome", "setting": "[3]", "value": "inactive"}, {"measurement": "outcome", "setting": "[4]", "value": "inactive"}, {"measurement": "outcome", "setting": "[5]", "value": "inactive"}, {"measurement": "outcome", "setting": "[6]", "value": "inactive"}, {"measurement": "outcome", "setting": "[10]", "value": "inactive"}, {"measurement": "outcome", "setting": "[14]", "value": "inactive"}, {"measurement": "outcome", "setting": "[11]", "value": "inactive"}, {"measurement": "outcome", "setting": "[9]", "value": "inactive"}, {"measurement": "outcome", "setting": "[13]", "value": "inactive"}]}
{"compound": "CCc1cc(Cc2cc(CC)c(N)c(CC)c2)cc(CC)c1N", "values": [{"measurement": "outcome", "setting": "[1]", "value": "inactive"}, {"measurement": "AC50", "setting": "[2]", "value": "53.4 µM (active)"}, {"measurement": "AC50", "setting": "[3]", "value": "57.3 µM (active)"}, {"measurement": "outcome", "setting": "[4]", "value": "inactive"}, {"measurement": "AC50", "setting": "[5]", "value": "1.62 µM (active)"}, {"measurement": "AC50", "setting": "[6]", "value": "41.9 µM (active)"}, {"measurement": "AC50", "setting": "[10]", "value": "27.2 µM (active)"}, {"measurement": "AC50", "setting": "[8]", "value": "0.886 µM (active)"}, {"measurement": "AC50", "setting": "[9]", "value": "1.08 µM (active)"}, {"measurement": "outcome", "setting": "[13]", "value": "inactive"}]}
